{
  "source": "PubChem BioAssay AID588855",
  "about": "(National Center for Advancing Translational Sciences (NCATS), 2011)",
  "note": "Screen size: about 410,000 compounds; about 5,000 (1.2%) were called active. About 13% were inconclusive and are not listed. Only a selection was taken, and actives are over-represented in it overall. Unmarked numbers belong to inactive results. Calls follow the shape of the dose curve; as a rule, active = well fitted inhibition curve with a large enough effect; inconclusive = small, poorly fitted or top-dose-only effect; inactive = no such curve, though single readings can be large or run the other way. Potency is read from the fitted curve at half-maximal effect.",
  "data": [
    {"experiment": "qHTS for Inhibitors of TGF-b; also: nearly all actives have a fitted effect of over 65% in size", "settings": "HepG2 CAGA-GFP TGF-b/SMAD3 reporter, GFP fluorescence, 18 h, TGF-beta stimulated, 500 pg/mL final; series mostly up to 46.1 µM; activity, negative = inhibition: at the top concentration", "description": "TGF-b is a main component in the TGF-b signaling pathway which plays diverse roles in cellular and development pathways. TGF-b is the mediated by the transcription factors Smads. Although the Smad-dependent pathway is the primary canonical TGF-b signaling node, TGF-b1 can also activate alternative signaling pathways, including those involving MAPK (ERK, JNK and p38). This interaction may mediate or enhance Smad-dependent responses, or can exert Smad-independent effects. The complexity of this signaling cascade allows the TGF-b superfamily to perform unique, overlapping or redundant functions. We believe that targeting the TGF-beta pathway at the Smad-transcription factor level may eliminate the consequences of disrupting the entire pathway and offer specificity without affecting other signaling pathways. Smad3 is the primary transducer of TGF-b's signals and Smad3 regulates many functions attributed to TGF-b signaling. We hypothesize that Smad3 inhibitors will selectively eliminate Smad3-specific TGF-beta signals without undesired off-target effects. We aim to identify Smad3-small molecule antagonists using a quantitative high throughput screening (qHTS) approach.\nA high-throughput assay was developed to screen the NIH Molecular Libraries Small Molecule Repository (MLSMR). This is a cell based assay, where TGF-b is tagged with GFP. A counterscreen is run that looks at cytotoxicity (please see summary AID).\nMH087449NIH Chemical Genomics Center [NCGC]\nNIH Molecular Libraries Probe Centers Network [MLPCN]\nAssay Submitter (PI): Sushil Rane, National Institute of […]\nSuspensions of trypsinized HEPG2 CAGA-GFP cells were dispensed into white, tissue culture-treated, solid 1536-well plates at 5uL/well (1000 cells/well final concentration) in DMEM medium supplemented with 1% FBS. Plates were incubated at 37 degrees C for 2 hours, after which 23 nL of compounds or DMSO were delivered to each well using a pin tool. One uL of recombinant TGF-beta in DMEM (1% FBS) was then dispensed (500 pg/mL final concentration), and plates were incubated at 37 degrees C for 18 hours. The plates were measured on an Acumen eX3 Explorer plate reader for GFP fluorescence (ex488/em500-530). GFP values were calculated by determining the mean GFP fluorescence of individual cells, and compiling these values for each well to determine a total well GFP signal. The %Activity was determined from the corrected fluorescence values. A titration of the known TGF-B inhibitor SB431542 was included to monitor plate performance, while unstimulated HEPG2 (-TGF-B) control wells were used to normalize %Activity of identified inhibitors; unstimulated wells corresponded to 100%Activity (full inhibition), while stimulated cell controls (+DMSO) were used to normalize 0%Activity (no inhibition).\nConcentration-response curves were fitted to the signals arising from the resulting fluorescence. The concentration-effect curves were then classified based on curve quality (r2), response magnitude and degree of measured activity, and compounds were subsequently categorized based on their curve class.", "units": {"activity, negative = inhibition": "%"}, "values": [
      {"smiles": "CC12CCC(O)CC1CCC1C2CCC2(C)C(C(=O)CC(O)C(F)(F)F)CCC12", "note": "(configuration not stated)", "activity, negative = inhibition": -4.48},
      {"smiles": "COC(=O)C1=C(c2ccc(OCc3ccccc3)cc2)C[C@@H]2CC[C@H]1N2C(=O)NCc1cccc(F)c1", "activity, negative = inhibition": -12.6},
      {"smiles": "COc1ccc2c(c1)NP(=S)(c1ccccc1)N2", "note": "(configuration not stated)", "activity, negative = inhibition": 0},
      {"smiles": "Cc1ccc(OC(=O)N(C)C[C@@H]2OCc3cnnn3CCCC(=O)N([C@H](C)CO)C[C@@H]2C)cc1", "activity, negative = inhibition": 9.78},
      {"smiles": "Cn1c(O)c(C=NCCCC(=O)O)c(=O)n(C)c1=O", "activity, negative = inhibition": -7.57},
      {"smiles": "O=c1[nH]c(CN2CC=C(c3ccccc3)CC2)nc2scc(-c3cccs3)c12", "activity, negative = inhibition": -20.4},
      {"smiles": "COc1ccc2cc1Oc1ccc(cc1)C[C@H]1c3cc(c(OC)cc3CCN1C)Oc1c(O)c(OC)cc3c1[C@H](C2)N(C)CC3", "Potency": "7.94 µM (active)"},
      {"smiles": "Cc1nc2ccccn2c1P(=S)(N1CCCCC1)N1CCCCC1", "activity, negative = inhibition": -1.83},
      {"smiles": "CCOC(=O)CNC(=O)N1Cc2cc(N3CCCCC3)ccc2-n2nncc2C1", "activity, negative = inhibition": -17.2},
      {"smiles": "C[C@]12CCC3C(CC[C@H]4C[C@@H](O)CC[C@]34C)C1CC[C@@H]2O", "note": "(some centres not stated)", "activity, negative = inhibition": 15},
      {"smiles": "COc1ccc2c(c1O)-c1cccc3c1[C@@H](C2)N(C)CC3", "activity, negative = inhibition": 15.1},
      {"smiles": "ClCCN(CCCl)c1ccc(C=Nc2ccc(/C=C/c3ccnc4ccccc34)cc2)cc1", "activity, negative = inhibition": -16.9},
      {"smiles": "Cc1ccccc1NC(=O)COC(=O)c1cc(C)n(C2CC2)c1C", "activity, negative = inhibition": -18.3},
      {"smiles": "CCCCC(=O)N/N=C/c1c(O)n(CC)c(=S)n(CC)c1=O", "Potency": "22.4 µM (active)"},
      {"smiles": "CN(C(=O)c1cccc(NC(=O)Cc2cccc([N+](=O)[O-])c2)c1)C1CCCCC1", "Potency": "20 µM (active)"},
      {"smiles": "Cc1cccc(Cn2cccc(C(=O)Nc3ccc4c(c3)OCCO4)c2=O)c1", "Potency": "10 µM (active)"},
      {"smiles": "COc1ccc(C2C=C(C)Oc3c2c(=O)oc2ccccc32)cc1OC", "note": "(configuration not stated)", "activity, negative = inhibition": -7.94},
      {"smiles": "O=C(Oc1ccc2c(c1)CCC2)N1CCOCC1", "activity, negative = inhibition": 32.9},
      {"smiles": "CCOc1cccc(=NC2CCCCC2)c2c(C)[nH]c(C)c12", "Potency": "10 µM (active)"},
      {"smiles": "N#Cc1c(Cl)c(Cl)c(Cl)c(C#N)c1Cl", "Potency": "0.251 µM (active)"},
      {"smiles": "CC(C)(C)c1ccc(CN2C(=O)CN=C(c3ccccc3)c3ccccc32)cc1", "Potency": "11.2 µM (active)"},
      {"smiles": "c1ccc(N2Cc3ccccc3-n3nncc3C2)nc1", "activity, negative = inhibition": 18.6},
      {"smiles": "CCN(CC)C(=O)c1ccc(NC(=O)c2sccc2-c2ccccc2)cc1", "activity, negative = inhibition": -23.7},
      {"smiles": "CC(=O)C1(O)CCC2C3CCC4=C(Cl)C(=O)CCC4(C)C3CCC21C", "note": "(configuration not stated)", "activity, negative = inhibition": 3.07},
      {"smiles": "CCn1cc(CN2CCCC(C(=O)c3cccc(C(F)(F)F)c3)C2)cn1", "note": "(configuration not stated)", "activity, negative = inhibition": 1.53},
      {"smiles": "CN(C)/C=C(\\C=[N+](C)C)c1[nH]ncc1[N+](=O)[O-]", "activity, negative = inhibition": 23.1},
      {"smiles": "O=C(N/N=C/c1c(O)n(Cc2ccccc2)c(=O)[nH]c1=O)c1ccccc1", "activity, negative = inhibition": -2.56},
      {"smiles": "CCC(C)(O)C(=O)OC1C(=O)OC2CC3C(C)=CC(=O)C(O)C3(C)C3C4(O)OCC23C1C(C)C4O", "note": "(configuration not stated)", "Potency": "0.355 µM (active)"},
      {"smiles": "CCOC(=O)C(O)(c1ccc(N=Cc2ccccc2O)c(C)c1)C(F)(F)F", "note": "(configuration not stated)", "activity, negative = inhibition": -3.24},
      {"smiles": "O=Cc1cn(Cc2ccc(F)cc2Cl)c2ccccc12", "Potency": "8.91 µM (active)"},
      {"smiles": "CCOc1ccc(CNC(=O)c2cccc(Nc3nc4ccccc4n4nnnc34)c2)cc1OC", "Potency": "inactive"},
      {"smiles": "O=c1c2ccccc2nc(/C=C/c2ccc(F)cc2)n1-c1ccccc1O", "Potency": "10 µM (active)"},
      {"smiles": "CNC(=O)N(C)c1nnc(C(C)(C)C)s1", "activity, negative = inhibition": -7.7},
      {"smiles": "Cc1nc2ccccc2c(=O)n1-c1ccc(Cl)cc1Cl", "activity, negative = inhibition": 2.9},
      {"smiles": "O=c1c2ccccc2nc(CBr)n1-c1ccc(Cl)cc1", "activity, negative = inhibition": 5.25},
      {"smiles": "C[C@H]1CN([C@@H](C)CO)C(=O)CCCn2nncc2CO[C@H]1CN(C)C(=O)Oc1cccc2ccccc12", "activity, negative = inhibition": -17.7},
      {"smiles": "COc1cc(C2c3cc4c(cc3C(O)C3COC(=O)C23)OCO4)cc(OC)c1OC", "note": "(configuration not stated)", "activity, negative = inhibition": -56.2},
      {"smiles": "CC(C)CN1Cc2cc(N3CCCCC3)ccc2-n2nncc2C1", "activity, negative = inhibition": -32},
      {"smiles": "O=C1CC(=O)N(Cc2ccccc2)C(=O)N1CCCCCCN1C(=O)CC(=O)N(Cc2ccccc2)C1=O", "activity, negative = inhibition": 0},
      {"smiles": "C[C@]12CC[C@H](O)C[C@H]1CC[C@@H]1C2CC[C@]2(C)[C@@H](C3=CC(=O)OC3)[C@@H](O)C[C@]12O", "note": "(some centres not stated)", "Potency": "11.2 µM (active)"},
      {"smiles": "O=C1C2CCN(CC2)C1(CO)CO", "activity, negative = inhibition": -1.2},
      {"smiles": "CC(=O)c1ccc(OC(NC(=O)Cc2ccccc2)C(Cl)(Cl)Cl)cc1", "note": "(configuration not stated)", "activity, negative = inhibition": 0.817},
      {"smiles": "CC(=O)Nc1ccc(CC#N)cc1", "activity, negative = inhibition": 8.86},
      {"smiles": "COC1C(O)C(C)OC(OC2CCC3(C=O)C(CCC4C3CCC3(C)C(C5=CC(=O)OC5)CCC43O)C2)C1O", "note": "(configuration not stated)", "Potency": "0.355 µM (active)"},
      {"smiles": "CSCCC(c1nnnn1C(C)(C)C)N1CCC(n2c(=O)[nH]c3ccccc32)CC1", "note": "(configuration not stated)", "activity, negative = inhibition": -13.8},
      {"smiles": "CN(C)CCN(CC1CCCN(Cc2ccccc2F)C1)C(=O)Cc1ccc(F)c(F)c1", "note": "(configuration not stated)", "activity, negative = inhibition": -1.79},
      {"smiles": "O=C(O)c1cc[c]([Sb](=[O])([OH])[OH])cc1[N+](=O)[O-]", "activity, negative = inhibition": -13.1},
      {"smiles": "CC1CCCCN1Cc1cccnc1", "note": "(configuration not stated)", "activity, negative = inhibition": -4.61},
      {"smiles": "Cn1cc(/C=C/c2nc3ccccc3c(=O)n2-c2ccccc2)c2ccccc21", "activity, negative = inhibition": 0.0962},
      {"smiles": "COc1ccccc1OC(=O)c1ccc(C)c(S(=O)(=O)N2CCOCC2)c1", "activity, negative = inhibition": -12.5},
      {"smiles": "CC1(C)Cc2c(C#N)c(N3CCNCC3)nc(-c3ccco3)c2CS1", "activity, negative = inhibition": 0},
      {"smiles": "CN(C)P(=S)(Nc1ccccc1)C(Cl)(Cl)Cl", "note": "(configuration not stated)", "activity, negative = inhibition": -5.56},
      {"smiles": "COc1ccc(NC(=O)N2Cc3ccccc3-n3nncc3C2)cc1", "activity, negative = inhibition": 12.2},
      {"smiles": "COC(=O)C1=C(c2cc3ccccc3s2)C[C@@H]2CC[C@H]1N2C(=O)NCCO", "activity, negative = inhibition": -5.77},
      {"smiles": "COc1c(O)ccc2c1-c1c3c(cc4c1C(C2)N(C)CC4)OCO3", "note": "(configuration not stated)", "activity, negative = inhibition": 6.67},
      {"smiles": "CO[C@H]1[C@@H](O)[C@@H](C)O[C@H](O[C@H]2[C@H](Oc3cccc4c(O)c5c(=O)oc6ccc(C)c7c(=O)oc(c34)c5c67)O[C@H](C)[C@H](O)[C@@H]2O)[C@@H]1O", "activity, negative = inhibition": -9.07},
      {"smiles": "O=C(O)/C=C/c1ccc2c(c1)OCO2", "activity, negative = inhibition": 23.6},
      {"smiles": "CC1=C(C(=O)Nc2ccccc2)S(=O)(=O)CCO1", "activity, negative = inhibition": 5.26},
      {"smiles": "CN1CCN(/N=C/c2c[nH]c3ccccc23)CC1", "activity, negative = inhibition": 8.85},
      {"smiles": "Cc1nnc(NC(=O)c2cccn(Cc3cccc(F)c3)c2=O)s1", "activity, negative = inhibition": -14.8},
      {"smiles": "Cc1ncoc1C(=O)NCC1=C(c2cccc3ccccc23)C[C@@H]2CC[C@H]1N2Cc1ccco1", "activity, negative = inhibition": -27.8},
      {"smiles": "C[C@H]1CN([C@@H](C)CO)C(=O)CCCn2nncc2CO[C@H]1CN(C)C(=O)Oc1ccccc1", "activity, negative = inhibition": 1.94}
    ]}
  ]
}
